What all share (set-up): scale not given: direction of the effect not stated beside the values
The target of test [1] is Protein translocase subunit SecA (Escherichia coli (strain K12)) (UniProt P10408). As to the kind of experiment: Assay to Identify E. coli SecA ATPase Inhibitors. Format: functional. The note with it: 30 µM.
For test [2], the target named is T1, Ubiquitin-activating enzyme e1, putative (Leishmania donovani (strain BPK282A1)) (UniProt E9BSI1).
T1 sequence (whole entry): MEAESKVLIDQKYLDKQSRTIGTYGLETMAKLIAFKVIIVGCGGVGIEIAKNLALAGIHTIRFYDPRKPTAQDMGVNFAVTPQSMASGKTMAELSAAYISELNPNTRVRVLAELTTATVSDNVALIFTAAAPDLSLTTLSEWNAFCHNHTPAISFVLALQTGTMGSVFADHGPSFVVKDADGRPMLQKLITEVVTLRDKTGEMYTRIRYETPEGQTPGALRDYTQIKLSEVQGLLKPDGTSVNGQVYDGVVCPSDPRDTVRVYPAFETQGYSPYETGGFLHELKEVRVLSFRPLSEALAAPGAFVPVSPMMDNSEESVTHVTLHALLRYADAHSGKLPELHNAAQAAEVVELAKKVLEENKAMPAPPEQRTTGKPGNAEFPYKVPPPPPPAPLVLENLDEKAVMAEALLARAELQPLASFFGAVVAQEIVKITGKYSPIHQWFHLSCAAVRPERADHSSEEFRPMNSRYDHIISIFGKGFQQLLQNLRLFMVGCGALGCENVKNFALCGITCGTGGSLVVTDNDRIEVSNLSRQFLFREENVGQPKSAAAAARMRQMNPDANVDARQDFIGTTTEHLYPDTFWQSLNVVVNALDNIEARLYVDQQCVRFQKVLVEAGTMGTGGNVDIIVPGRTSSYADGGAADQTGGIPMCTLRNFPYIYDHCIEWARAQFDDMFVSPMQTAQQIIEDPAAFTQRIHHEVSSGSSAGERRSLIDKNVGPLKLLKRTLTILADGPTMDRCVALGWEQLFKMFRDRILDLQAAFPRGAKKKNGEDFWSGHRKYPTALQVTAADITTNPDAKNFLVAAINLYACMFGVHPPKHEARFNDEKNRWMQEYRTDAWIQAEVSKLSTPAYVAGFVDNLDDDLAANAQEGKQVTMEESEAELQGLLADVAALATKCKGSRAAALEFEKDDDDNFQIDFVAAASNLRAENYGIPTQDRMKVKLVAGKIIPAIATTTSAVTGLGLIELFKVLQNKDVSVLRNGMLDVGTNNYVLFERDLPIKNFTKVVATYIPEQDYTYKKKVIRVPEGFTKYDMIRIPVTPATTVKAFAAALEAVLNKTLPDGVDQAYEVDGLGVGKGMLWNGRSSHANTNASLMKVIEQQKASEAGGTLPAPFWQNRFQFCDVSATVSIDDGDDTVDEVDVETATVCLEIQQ
The test is described as follows: Leishmania donovani Ubiquitin Activating Enzyme (LdE1). Format: functional. The note with it: 30 µM.

Test [3] addresses AMP-activated protein kinase, AMPK (Homo sapiens) (UniProt P54646+O43741+P54619+Q9UGJ0+Q9Y478+Q13131+Q9UGI9). As to the kind of experiment: AMP-dependent Kinase enzyme assay. An in vitro enzyme assay that detects ADP turnover that is directly proportional to AMPK activity. This uses naive AMPK that is activated during the assay with MK-8722. Format: functional. The conditions noted are these: 30 µM.

In test [4] the target is Sialic acid-binding Ig-like lectin 9 (Homo sapiens) (UniProt Q9Y336). The test is described as follows: Hs-Siglec9 ALPHAscreen SOP 20170721. The conditions noted are these: 10 µM.
Sequence of Sialic acid-binding Ig-like lectin 9 (Homo sapiens) (Q9Y336 whole entry): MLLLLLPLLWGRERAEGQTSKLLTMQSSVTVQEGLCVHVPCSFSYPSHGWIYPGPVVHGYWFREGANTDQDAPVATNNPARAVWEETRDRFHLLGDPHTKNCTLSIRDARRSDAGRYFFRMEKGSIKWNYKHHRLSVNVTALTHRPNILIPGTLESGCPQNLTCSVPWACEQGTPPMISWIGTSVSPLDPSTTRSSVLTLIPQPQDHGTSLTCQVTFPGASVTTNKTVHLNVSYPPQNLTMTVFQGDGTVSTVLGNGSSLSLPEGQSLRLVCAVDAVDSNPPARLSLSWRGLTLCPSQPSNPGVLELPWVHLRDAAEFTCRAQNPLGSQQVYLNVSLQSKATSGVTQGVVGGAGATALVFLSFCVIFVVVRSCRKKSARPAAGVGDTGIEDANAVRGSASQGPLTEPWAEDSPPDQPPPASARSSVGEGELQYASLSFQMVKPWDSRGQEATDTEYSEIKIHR
The test system of a further test is Trypanosoma cruzi. The test is described as follows: Trypanosoma cruzi phosphomannomutase and mannose-1-phosphate guanylyltransferase assay. The test is classed as functional. The note with it: 10 µM.
In test [5] the target is T2, Arginase-2, mitochondrial (Homo sapiens) (UniProt P78540).
T2 sequence (whole entry): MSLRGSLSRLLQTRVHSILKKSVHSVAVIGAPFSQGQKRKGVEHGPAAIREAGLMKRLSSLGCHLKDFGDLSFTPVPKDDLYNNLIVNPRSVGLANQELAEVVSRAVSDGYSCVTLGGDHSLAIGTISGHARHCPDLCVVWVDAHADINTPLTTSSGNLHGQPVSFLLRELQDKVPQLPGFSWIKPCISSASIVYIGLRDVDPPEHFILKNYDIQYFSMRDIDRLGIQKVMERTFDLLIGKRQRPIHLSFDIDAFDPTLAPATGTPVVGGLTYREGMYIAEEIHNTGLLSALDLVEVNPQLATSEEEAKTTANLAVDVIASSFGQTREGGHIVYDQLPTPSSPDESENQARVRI
The test is described as follows: in vitro enzyme assay to detect the production of urea directly proportional to the activity of Arginase II. Further: in the data most compounds retested in dose-response had high values. Format: functional. The conditions noted are these: 33.3 µM.

Test [6] addresses T3, Proteasome subunit beta (Trypanosoma cruzi) (UniProt O96673).
T3 sequence (whole entry): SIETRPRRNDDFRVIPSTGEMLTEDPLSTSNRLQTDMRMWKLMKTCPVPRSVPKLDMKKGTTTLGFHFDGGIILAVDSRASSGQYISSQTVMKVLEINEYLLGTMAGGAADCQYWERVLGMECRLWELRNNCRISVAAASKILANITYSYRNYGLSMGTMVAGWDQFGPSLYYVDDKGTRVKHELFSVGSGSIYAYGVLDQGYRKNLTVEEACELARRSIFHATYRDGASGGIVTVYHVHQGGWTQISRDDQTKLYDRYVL
As to the kind of experiment: Trypanosoma cruzi proteasome chymotrypsin-like activity (TcProtChymo) assay. Further: in the data most compounds retested in dose-response had high values. The conditions noted are these: 9.37 µM. Format: functional.

For a further test, the species on record is Homo sapiens. The test is described as follows: To identify inhibition of the IFN signalling (Jak-Stat) pathway via expression of an eGFP reporter gene under the control of an IFN-stimulated response element (ISRE) containing MxA promoter. The test is classed as functional. The note with it: 30 µM.
Test [7] concerns the target T4, Tyrosyl-tRNA synthetase, putative (Trypanosoma cruzi (strain CL Brener)) (UniProt Q4DSP6).
T4 sequence (whole entry): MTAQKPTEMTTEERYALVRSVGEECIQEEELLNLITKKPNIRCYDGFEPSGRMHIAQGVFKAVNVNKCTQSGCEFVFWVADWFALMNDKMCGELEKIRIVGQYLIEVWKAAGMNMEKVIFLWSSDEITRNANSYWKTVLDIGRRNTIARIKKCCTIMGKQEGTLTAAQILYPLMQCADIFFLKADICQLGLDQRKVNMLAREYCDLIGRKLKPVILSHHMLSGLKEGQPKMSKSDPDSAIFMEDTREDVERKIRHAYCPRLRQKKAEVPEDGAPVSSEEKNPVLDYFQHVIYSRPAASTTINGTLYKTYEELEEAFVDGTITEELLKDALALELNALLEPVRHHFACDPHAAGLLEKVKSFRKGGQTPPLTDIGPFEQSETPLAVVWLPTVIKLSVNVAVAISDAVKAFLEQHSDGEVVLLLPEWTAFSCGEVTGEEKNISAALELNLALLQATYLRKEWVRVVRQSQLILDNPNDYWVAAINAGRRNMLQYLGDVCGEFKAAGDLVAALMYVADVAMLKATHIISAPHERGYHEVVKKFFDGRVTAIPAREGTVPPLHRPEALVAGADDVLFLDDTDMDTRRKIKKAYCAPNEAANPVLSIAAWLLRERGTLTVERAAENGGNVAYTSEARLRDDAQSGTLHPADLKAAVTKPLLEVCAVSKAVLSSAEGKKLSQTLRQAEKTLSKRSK
The test is described as follows: Trypanosoma cruzi tyrosyl tRNA synthetase (TcYRS) _High Tyrosine SOP. Further: in the data most compounds retested in dose-response had high values. The test is classed as functional. The conditions noted are these: 30 µM.

Test [8] addresses T4, Tyrosyl-tRNA synthetase, putative (Trypanosoma cruzi (strain CL Brener)). As to the kind of experiment: Trypanosoma cruzi tyrosyl tRNA synthetase (TcYRS) SOP. The note with it: 30 µM. The test is classed as functional.
The target in test [9] is Chromo domain-containing protein 1 (Saccharomyces cerevisiae (strain ATCC 204508 / S288c) (Baker's yeast)) (UniProt P32657). The test is described as follows: ScCHD-1 Enzyme Inhibition Assay. Further: in the data most compounds retested in dose-response had high values. Format: functional. The note with it: 30 µM.
Sequence of Chromo domain-containing protein 1 (Saccharomyces cerevisiae (strain ATCC 204508 / S288c) (Baker's yeast)) (P32657 whole entry, the tested form may be a part): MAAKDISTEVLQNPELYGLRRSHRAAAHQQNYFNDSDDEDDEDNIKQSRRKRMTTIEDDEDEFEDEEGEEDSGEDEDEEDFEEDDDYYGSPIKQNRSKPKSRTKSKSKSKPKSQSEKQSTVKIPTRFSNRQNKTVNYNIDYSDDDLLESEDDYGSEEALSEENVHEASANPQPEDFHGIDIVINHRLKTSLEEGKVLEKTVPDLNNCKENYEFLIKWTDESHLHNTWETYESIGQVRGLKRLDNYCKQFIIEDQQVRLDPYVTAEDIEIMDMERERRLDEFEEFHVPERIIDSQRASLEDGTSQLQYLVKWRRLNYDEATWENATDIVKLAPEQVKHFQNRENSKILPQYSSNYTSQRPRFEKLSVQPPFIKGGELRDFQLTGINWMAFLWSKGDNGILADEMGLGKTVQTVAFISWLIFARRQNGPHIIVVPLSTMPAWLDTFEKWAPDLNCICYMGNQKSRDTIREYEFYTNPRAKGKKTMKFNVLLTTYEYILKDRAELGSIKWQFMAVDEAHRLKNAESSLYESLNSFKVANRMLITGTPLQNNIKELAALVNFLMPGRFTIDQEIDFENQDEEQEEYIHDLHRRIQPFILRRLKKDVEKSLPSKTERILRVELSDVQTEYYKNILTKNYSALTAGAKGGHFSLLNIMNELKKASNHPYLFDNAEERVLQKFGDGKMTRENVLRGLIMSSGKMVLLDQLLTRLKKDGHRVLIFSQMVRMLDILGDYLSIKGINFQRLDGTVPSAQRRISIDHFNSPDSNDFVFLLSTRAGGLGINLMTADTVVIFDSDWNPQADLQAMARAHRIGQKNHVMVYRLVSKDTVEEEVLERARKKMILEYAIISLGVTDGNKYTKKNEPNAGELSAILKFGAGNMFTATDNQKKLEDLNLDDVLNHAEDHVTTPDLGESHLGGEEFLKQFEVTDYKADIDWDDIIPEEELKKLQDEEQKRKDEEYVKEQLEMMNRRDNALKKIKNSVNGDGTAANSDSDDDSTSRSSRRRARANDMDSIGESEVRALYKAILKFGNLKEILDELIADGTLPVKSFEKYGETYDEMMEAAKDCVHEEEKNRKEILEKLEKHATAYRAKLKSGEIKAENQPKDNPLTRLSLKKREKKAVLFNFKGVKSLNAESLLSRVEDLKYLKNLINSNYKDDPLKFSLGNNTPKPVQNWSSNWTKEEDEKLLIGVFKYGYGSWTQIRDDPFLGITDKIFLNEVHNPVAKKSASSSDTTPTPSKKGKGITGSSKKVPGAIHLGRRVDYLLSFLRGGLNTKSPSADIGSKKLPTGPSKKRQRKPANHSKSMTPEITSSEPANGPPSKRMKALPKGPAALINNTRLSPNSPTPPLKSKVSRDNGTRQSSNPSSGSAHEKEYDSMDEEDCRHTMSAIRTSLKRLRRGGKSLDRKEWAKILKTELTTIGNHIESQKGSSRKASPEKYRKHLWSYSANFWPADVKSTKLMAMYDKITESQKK

Ten compounds from ChEMBL document CHEMBL3988442, “University of Dundee, Small-Polar-MMV Screening Library” (2021) can be followed below.

For some assays here: Results with a measured potency or affinity are listed apart.

Sequence of Protein translocase subunit SecA (Escherichia coli (strain K12)) (P10408 whole entry): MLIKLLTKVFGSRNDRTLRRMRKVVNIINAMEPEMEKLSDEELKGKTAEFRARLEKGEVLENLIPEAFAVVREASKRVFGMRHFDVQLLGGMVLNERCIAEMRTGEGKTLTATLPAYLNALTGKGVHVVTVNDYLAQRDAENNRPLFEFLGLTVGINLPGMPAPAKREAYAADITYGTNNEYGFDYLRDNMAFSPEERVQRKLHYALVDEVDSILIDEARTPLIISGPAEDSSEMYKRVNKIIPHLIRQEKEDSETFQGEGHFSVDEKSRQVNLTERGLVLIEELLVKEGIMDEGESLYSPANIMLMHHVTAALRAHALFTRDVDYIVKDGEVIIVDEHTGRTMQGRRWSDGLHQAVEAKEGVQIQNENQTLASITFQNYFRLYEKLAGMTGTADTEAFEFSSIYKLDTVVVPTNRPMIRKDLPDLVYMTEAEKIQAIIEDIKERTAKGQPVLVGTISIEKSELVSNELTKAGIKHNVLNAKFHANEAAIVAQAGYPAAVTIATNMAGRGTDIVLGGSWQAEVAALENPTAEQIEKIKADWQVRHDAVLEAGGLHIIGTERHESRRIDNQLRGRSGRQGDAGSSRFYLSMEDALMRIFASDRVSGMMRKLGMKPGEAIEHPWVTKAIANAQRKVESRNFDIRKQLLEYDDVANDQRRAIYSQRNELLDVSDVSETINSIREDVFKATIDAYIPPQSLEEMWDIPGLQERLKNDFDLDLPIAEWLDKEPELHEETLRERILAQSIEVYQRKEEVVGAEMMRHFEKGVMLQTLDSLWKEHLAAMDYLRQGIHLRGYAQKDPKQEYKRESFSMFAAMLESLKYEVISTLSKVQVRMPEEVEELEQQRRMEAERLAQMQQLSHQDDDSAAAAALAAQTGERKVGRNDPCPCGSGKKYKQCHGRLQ

On to `Cc1oc(C)c(C(=O)NCc2cccc(NC(=O)CN(C)C)c2)c1C`, for which the Percent Effect in test [1] was -4.78%; in test [2] it was -3.8%; in test [3], -0.508%; in test [4], -0.734%; in the test on Trypanosoma cruzi, 1.95%; in test [5], -1.94%. The Percent Effect is 0.172% in test [6]; -3.06% in the test listed under Homo sapiens; 1.04% in test [7]; 7.59% in test [8]; 7.97% in test [9].

Take `CC(C)c1nc(C2CCCN2C(=O)c2ccc(N(C)C)nn2)no1` (stereo not given): the Percent Effect in [1] was -0.476%; in [2] it was 16.2%; in test [3], -4.5%; in [4], -2.95%; with Trypanosoma cruzi, 0.0929%; in [5], -4.25%. In addition, the Percent Effect in test [6] was 6.1%; in the test listed under Homo sapiens, 24.1%; in [7], 3.96%; in [8], 15.8%; in [9] it was -5.4%.

Regarding `CC(C)OCCCNC(=O)CN1CCC(N2CCN(C)C2=O)CC1`, the Percent Effect in test [1] is -4.79%; in [2] it was -12.7%; in [3], -9.11%; in test [4], 10.6%; in the test with Trypanosoma cruzi, 4.82%; in test [5], -1.9%. Moreover, the Percent Effect in test [6] was 7.45%; in the test filed under Homo sapiens, -2.11%; in test [7] it was -0.493%; in test [8], 8.86%; in test [9], -6.17%.

In the case of `O=C(NCCCN1CCOCC1)c1cc(-c2ccco2)[nH]n1`, the Percent Effect in test [1] is -3.38%; in [2], 8.22%; in test [3], -11%; in [4], 10.3%; in the test with Trypanosoma cruzi, -0.794%; in [5] it was 2.4%. The Percent Effect in test [6] is 11.2%; in the test filed under Homo sapiens it was 0.231%; in test [7], 11.5%; in test [8], 28.4%; in test [9], -2.57%.

For `COC(=O)c1ccc(N2CCN(C(=O)c3cc(C)on3)C(C)C2)cc1` (stereo not given), the Percent Effect in test [1] was -1.64%; in [2], 12.7%; in [3] it was 13.9%; in test [4] it was 10.2%; with Trypanosoma cruzi, -3.87%; in [5] it was 0.76%. For the same compound, the Percent Effect is 9.42% in test [6]; 7.47% in the test filed under Homo sapiens; -2.46% in test [7]; 3.8% in test [8]; -6.13% in test [9].

As to `Cn1cc(CN2CC[C@H]3C[C@H](c4nc(C5CC5)cs4)O[C@@H]3C2)cn1`, the Percent Effect is -0.2% in [1]; 18.2% in test [2]; -0.28% in test [3]; 13.1% in [4]; 6.59% in the test with Trypanosoma cruzi; -9.65% in test [5]. Further, the Percent Effect is 10.8% in [6]; 12.1% in the test filed under Homo sapiens; 4.3% in [7]; 16.1% in test [8]; -1.85% in test [9].

With `Cc1ccccc1CN1CCC(NCC2CNc3ccnn3C2)CC1` (stereo not given), the Percent Effect in test [1] was -0.777%; in [2], 0%; in test [3], -17.1%; in [4], -4.24%; in the test on Trypanosoma cruzi it was 1.27%; in test [5], 1.24%. For the same compound, the Percent Effect was 11.4% in test [6]; -3.35% in the test listed under Homo sapiens; 6.45% in [7]; 13.6% in test [8]; -5.59% in test [9].

As to `O=C(NC1CC1)[C@@H]1CCO[C@@H]2CCN(Cc3ccsc3)C[C@H]21`, the Percent Effect in test [1] is -3.17%; in test [2] it was -8.11%; in test [3], 8.56%; in [4], 0.445%; in the test on Trypanosoma cruzi, -5.38%; in test [5] it was 3.5%. Moreover, the Percent Effect in [6] was 17.5%; in the test listed under Homo sapiens, 3.93%; in test [7], 0%; in [8], 0%; in [9], 7.56%.

On to `O=C(NCc1ccccn1)NC1CCOc2ccccc21` (stereo not given), for which the Percent Effect is -4.23% in [1]; 24.3% in [2]; -0.78% in test [3]; 9.97% in test [4]; 9.19% in the test on Trypanosoma cruzi; 1.29% in test [5]. The Percent Effect in test [6] was 9.52%; in the test filed under Homo sapiens, 12%; in [7], 9.9%; in [8], 28.1%; in [9] it was -5.33%.

Take `CC(Cn1ccnc1)NC(=O)NCCc1ccccn1` (stereo not given): the Percent Effect in test [1] was -1.01%; in [2], 21.1%; in test [3], -0.947%; in test [4] it was -4.27%; in the test with Trypanosoma cruzi it was 1.69%; in test [5], -2.3%. The Percent Effect is 21.2% in test [6]; 6.74% in the test filed under Homo sapiens; 5.39% in test [7]; 21.9% in test [8]; -8.97% in test [9].
